# Data from article PMC7862700, “An all-to-all approach to the identification of sequence-specific readers for epigenetic DNA modifications on cytosine”.
# Tests used:
# Assay in all cases: DAPPL (digital affinity profiling via proximity ligation, sequencing); 10 mM Tris-HCl pH 7.5, 50 mM NaCl, 1 mM DTT, 4% glycerol, room temperature, 30 min; GST-TFs on glutathione beads, 16-mer random dsDNA library, 0.1% formaldehyde crosslink after washing; high values mean tight binding
# [1] = molecular target: T1, FLI1 (Homo sapiens, UniProt Q01543 1-452); details: protein: recombinant; tags: N-terminal GST; dsDNA, one strand shown
# T1 sequence: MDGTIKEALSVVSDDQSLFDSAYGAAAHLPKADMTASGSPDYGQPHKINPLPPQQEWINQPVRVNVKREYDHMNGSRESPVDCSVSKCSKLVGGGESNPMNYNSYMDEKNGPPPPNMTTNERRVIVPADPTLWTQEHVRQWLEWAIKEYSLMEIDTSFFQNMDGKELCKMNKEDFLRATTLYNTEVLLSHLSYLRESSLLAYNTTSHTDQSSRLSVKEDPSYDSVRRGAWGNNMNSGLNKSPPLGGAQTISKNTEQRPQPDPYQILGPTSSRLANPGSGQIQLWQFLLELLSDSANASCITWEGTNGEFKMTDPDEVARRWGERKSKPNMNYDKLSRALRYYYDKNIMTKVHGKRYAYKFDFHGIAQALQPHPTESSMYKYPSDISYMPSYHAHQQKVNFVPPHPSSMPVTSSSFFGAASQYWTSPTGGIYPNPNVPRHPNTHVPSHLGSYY
# How it was run: (§1)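 Human transcription factors were made in yeast as GST fusions, captured on glutathione beads and barcoded with DNA. With a tag-only sample included, the pool was incubated with 200 nmole of a random double-stranded 16-mer DNA library in Tris/NaCl/DTT/glycerol buffer at room temperature for 30 min, then crosslinked with 0.1% formaldehyde after washing, ligated by proximity, amplified and sequenced. For binding signal, each hexamer's read frequency for a factor is divided by its frequency for the tag-only sample.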
# [2] = molecular target: T2, ELK1 (Homo sapiens, UniProt P19419 1-428); details: protein: recombinant; tags: N-terminal GST; dsDNA, one strand shown
# T2 sequence: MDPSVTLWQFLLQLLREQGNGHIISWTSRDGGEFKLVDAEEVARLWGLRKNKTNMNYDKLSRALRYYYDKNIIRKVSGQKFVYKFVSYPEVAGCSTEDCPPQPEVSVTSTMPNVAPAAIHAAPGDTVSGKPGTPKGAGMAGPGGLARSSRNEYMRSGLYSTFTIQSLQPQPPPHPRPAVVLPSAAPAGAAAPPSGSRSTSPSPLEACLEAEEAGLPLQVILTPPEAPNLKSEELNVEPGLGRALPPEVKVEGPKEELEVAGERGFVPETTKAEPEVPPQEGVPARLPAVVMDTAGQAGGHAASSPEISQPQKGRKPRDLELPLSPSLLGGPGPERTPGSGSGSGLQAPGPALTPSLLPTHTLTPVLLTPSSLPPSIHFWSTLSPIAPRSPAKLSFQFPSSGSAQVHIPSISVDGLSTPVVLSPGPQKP
# How it was run: as §1
# [3] = molecular target: T3, GABPA (Homo sapiens, UniProt Q06546 1-454); details: protein: recombinant; tags: N-terminal GST; dsDNA, one strand shown
# T3 sequence: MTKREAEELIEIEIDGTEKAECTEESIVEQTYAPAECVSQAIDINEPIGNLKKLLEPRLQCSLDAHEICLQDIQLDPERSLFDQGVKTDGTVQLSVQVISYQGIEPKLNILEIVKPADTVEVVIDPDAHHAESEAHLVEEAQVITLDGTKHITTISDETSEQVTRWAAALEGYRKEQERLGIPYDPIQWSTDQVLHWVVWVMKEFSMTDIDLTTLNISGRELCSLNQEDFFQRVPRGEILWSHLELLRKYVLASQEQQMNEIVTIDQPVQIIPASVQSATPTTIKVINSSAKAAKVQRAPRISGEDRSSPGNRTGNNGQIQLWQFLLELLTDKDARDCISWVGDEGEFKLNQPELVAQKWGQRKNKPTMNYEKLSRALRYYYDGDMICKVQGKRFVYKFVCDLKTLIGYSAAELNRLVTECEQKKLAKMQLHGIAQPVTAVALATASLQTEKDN
# How it was run: as §1
# [4] = molecular target: T4, ERG (Homo sapiens, UniProt P11308 1-479); details: protein: recombinant; tags: N-terminal GST; dsDNA, one strand shown
# T4 sequence: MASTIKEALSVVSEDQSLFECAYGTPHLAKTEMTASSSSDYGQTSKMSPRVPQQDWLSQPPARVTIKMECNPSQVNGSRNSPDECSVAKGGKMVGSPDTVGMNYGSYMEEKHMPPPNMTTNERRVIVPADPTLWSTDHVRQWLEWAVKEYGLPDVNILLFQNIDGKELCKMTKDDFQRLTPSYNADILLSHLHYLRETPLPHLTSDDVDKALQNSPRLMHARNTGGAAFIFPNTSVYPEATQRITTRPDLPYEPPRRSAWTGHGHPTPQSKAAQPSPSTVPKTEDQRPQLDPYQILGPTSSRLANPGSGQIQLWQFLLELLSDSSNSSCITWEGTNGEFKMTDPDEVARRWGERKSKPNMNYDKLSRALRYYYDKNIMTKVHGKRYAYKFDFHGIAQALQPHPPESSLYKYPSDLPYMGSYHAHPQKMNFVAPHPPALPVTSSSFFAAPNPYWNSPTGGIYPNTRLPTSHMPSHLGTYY
# How it was run: as §1
# [5] = molecular target: ELF1 (Homo sapiens, UniProt P32519 1-619); details: protein: recombinant; tags: N-terminal GST; dsDNA, one strand shown
# ELF1, sequence (P32519 whole entry): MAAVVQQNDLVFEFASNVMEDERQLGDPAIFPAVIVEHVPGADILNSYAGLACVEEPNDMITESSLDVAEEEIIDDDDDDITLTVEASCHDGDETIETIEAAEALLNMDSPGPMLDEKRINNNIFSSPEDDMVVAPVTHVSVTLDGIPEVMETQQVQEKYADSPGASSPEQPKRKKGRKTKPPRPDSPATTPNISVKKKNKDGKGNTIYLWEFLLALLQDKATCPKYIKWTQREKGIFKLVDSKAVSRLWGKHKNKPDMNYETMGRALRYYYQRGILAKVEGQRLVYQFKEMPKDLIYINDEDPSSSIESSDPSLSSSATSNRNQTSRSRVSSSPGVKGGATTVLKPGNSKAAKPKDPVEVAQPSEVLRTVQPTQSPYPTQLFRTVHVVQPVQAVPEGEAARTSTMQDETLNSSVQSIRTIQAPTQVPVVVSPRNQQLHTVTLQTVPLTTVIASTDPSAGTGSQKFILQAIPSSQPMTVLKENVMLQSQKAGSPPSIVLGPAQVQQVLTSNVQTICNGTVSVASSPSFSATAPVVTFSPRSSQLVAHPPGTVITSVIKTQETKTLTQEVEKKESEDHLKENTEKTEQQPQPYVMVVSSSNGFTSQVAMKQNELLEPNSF
# How it was run: as §1
# [6] = molecular target: T5, EHF (Homo sapiens, UniProt Q9NZC4 1-300); details: protein: recombinant; tags: N-terminal GST; dsDNA, one strand shown
# T5 sequence: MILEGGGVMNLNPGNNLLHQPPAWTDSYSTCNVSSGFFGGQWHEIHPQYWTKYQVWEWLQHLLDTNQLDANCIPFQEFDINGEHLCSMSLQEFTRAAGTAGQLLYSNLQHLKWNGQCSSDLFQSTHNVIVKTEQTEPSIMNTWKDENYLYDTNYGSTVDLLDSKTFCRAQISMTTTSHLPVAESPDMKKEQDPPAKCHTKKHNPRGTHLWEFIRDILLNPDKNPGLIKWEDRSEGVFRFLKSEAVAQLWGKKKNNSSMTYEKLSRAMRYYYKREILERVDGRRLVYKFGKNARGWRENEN
# How it was run: as §1
# [7] = molecular target: SPI1 (Homo sapiens, UniProt P17947 1-270); details: protein: recombinant; tags: N-terminal GST; dsDNA, one strand shown
# How it was run: as §1
# [8] = molecular target: SPIB (Homo sapiens, UniProt Q01892 1-262); details: protein: recombinant; tags: N-terminal GST; dsDNA, one strand shown
# SPIB, sequence (Q01892 whole entry): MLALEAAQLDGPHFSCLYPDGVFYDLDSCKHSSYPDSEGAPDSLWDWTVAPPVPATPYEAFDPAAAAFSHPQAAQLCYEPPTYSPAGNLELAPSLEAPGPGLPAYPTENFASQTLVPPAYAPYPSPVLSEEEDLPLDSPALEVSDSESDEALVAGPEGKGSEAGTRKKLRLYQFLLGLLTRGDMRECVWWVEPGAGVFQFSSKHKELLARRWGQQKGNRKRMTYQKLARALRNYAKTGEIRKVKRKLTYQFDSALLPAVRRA
# How it was run: as §1
# [9] = molecular target: T6, ELK3 (Homo sapiens, UniProt P41970 1-407); details: protein: recombinant; tags: N-terminal GST; dsDNA, one strand shown
# T6 sequence: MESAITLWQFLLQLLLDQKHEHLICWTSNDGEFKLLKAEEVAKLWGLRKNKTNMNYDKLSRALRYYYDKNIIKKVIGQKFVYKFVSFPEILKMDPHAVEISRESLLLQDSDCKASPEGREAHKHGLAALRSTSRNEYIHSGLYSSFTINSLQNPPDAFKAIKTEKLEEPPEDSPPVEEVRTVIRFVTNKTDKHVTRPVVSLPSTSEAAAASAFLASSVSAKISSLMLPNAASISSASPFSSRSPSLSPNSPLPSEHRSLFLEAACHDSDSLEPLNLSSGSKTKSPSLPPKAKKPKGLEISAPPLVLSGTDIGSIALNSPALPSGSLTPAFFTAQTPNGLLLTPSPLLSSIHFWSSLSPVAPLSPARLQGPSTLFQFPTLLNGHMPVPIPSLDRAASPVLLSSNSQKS
# How it was run: as §1
# [10] = molecular target: T7, FEV (Homo sapiens, UniProt Q99581 1-238); details: protein: recombinant; tags: N-terminal GST; dsDNA, one strand shown
# T7 sequence: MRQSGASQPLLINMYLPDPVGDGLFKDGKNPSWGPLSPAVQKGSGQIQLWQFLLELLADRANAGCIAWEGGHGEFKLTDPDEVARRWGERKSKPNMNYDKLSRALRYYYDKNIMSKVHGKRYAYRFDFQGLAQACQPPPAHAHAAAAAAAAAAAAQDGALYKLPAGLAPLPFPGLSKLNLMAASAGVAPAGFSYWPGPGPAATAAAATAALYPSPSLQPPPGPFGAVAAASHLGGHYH
# How it was run: as §1
# [11] = molecular target: ETV5 (Homo sapiens, UniProt P41161 1-510); details: protein: recombinant; tags: N-terminal GST; dsDNA, one strand shown
# ETV5, sequence (P41161 whole entry): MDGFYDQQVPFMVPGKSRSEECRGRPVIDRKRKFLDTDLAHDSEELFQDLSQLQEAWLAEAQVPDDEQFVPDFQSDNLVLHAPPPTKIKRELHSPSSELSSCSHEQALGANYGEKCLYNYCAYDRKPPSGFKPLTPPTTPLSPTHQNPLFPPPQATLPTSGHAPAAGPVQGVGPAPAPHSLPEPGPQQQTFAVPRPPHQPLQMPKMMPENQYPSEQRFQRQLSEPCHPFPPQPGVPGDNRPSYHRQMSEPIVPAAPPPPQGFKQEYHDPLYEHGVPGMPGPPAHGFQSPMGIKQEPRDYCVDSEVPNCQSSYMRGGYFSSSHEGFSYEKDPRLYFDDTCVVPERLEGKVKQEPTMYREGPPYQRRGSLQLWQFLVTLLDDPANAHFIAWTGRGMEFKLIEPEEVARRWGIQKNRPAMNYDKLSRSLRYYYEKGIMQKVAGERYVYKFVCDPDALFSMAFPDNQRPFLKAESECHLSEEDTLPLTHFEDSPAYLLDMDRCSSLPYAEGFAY
# How it was run: as §1
# [12] = molecular target: HSF1 (Homo sapiens, UniProt Q00613 1-529); details: protein: recombinant; tags: N-terminal GST; chain copies: 3; dsDNA, one strand shown
# HSF1, sequence (Q00613 whole entry): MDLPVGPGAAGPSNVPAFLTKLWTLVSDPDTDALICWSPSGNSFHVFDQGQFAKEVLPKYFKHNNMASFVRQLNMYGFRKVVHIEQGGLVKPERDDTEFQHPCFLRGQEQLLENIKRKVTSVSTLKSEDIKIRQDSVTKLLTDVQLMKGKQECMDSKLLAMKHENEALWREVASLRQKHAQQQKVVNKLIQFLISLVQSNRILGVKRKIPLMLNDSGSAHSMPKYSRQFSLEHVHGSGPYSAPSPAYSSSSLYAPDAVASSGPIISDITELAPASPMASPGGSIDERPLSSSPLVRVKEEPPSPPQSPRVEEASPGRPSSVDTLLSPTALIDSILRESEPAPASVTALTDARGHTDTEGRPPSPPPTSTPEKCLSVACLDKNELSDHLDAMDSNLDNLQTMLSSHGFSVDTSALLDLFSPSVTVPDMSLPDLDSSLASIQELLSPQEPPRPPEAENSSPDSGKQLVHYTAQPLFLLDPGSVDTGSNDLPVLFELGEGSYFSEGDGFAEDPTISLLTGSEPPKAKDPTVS
# How it was run: as §1
# [13] = molecular target: T8, SPIC (Homo sapiens, UniProt Q8N5J4 1-248); details: protein: recombinant; tags: N-terminal GST; dsDNA, one strand shown
# T8 sequence: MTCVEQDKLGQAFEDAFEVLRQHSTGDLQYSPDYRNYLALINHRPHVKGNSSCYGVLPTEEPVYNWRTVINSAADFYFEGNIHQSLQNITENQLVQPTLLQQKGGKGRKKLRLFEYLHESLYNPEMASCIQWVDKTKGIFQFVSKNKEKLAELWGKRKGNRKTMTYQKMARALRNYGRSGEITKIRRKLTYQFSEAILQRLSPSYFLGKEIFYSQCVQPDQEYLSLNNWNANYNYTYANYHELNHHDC
# How it was run: as §1
# [14] = molecular target: ELF4 (Homo sapiens, UniProt Q99607 1-663); details: protein: recombinant; tags: N-terminal GST; dsDNA, one strand shown
# ELF4, sequence (Q99607 whole entry): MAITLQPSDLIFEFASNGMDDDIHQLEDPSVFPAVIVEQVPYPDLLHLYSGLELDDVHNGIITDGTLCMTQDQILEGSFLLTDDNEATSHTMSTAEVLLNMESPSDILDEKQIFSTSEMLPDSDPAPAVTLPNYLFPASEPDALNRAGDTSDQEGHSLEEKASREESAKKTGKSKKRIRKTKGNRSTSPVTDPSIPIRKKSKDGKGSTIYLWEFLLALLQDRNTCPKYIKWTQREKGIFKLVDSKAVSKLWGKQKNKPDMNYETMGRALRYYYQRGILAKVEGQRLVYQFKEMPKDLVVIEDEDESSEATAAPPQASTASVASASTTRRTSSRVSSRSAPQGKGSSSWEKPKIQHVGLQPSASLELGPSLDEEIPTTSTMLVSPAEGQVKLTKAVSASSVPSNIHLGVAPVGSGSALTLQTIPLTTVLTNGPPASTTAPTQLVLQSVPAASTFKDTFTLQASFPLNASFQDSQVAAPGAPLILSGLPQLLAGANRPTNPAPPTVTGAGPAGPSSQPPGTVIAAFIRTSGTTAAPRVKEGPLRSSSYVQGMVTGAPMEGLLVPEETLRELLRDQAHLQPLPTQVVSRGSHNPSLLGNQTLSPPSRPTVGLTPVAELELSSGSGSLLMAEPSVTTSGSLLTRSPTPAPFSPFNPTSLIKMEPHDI
# How it was run: as §1
# [15] = molecular target: T9, ELK4 (Homo sapiens, UniProt P28324-2 1-405); details: protein: recombinant; tags: N-terminal GST; dsDNA, one strand shown
# T9 sequence: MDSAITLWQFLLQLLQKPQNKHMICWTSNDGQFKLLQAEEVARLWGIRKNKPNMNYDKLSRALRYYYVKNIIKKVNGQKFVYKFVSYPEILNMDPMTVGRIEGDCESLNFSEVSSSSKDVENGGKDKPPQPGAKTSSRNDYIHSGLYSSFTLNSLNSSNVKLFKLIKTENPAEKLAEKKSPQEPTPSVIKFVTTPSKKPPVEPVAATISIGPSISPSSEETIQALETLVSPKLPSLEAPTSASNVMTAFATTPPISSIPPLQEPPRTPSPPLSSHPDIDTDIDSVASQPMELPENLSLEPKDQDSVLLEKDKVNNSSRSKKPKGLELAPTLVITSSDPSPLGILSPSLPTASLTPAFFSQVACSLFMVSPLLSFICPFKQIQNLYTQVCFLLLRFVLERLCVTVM
# How it was run: as §1
# [16] = molecular target: T10, ETV2 (Homo sapiens, UniProt O00321 1-342); details: protein: recombinant; tags: N-terminal GST; dsDNA, one strand shown
# T10 sequence: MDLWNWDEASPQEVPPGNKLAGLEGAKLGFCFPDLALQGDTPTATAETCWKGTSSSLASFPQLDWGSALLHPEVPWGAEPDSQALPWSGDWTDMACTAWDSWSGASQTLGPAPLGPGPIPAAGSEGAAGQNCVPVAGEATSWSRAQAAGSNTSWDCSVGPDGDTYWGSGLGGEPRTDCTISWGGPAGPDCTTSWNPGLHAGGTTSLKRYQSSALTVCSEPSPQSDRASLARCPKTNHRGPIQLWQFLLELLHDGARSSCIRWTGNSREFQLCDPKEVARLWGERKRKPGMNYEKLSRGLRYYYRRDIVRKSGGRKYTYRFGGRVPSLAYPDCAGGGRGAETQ
# How it was run: as §1
# [17] = molecular target: T11, ELF3 (Homo sapiens, UniProt P78545 1-371); details: protein: recombinant; tags: N-terminal GST; dsDNA, one strand shown
# T11 sequence: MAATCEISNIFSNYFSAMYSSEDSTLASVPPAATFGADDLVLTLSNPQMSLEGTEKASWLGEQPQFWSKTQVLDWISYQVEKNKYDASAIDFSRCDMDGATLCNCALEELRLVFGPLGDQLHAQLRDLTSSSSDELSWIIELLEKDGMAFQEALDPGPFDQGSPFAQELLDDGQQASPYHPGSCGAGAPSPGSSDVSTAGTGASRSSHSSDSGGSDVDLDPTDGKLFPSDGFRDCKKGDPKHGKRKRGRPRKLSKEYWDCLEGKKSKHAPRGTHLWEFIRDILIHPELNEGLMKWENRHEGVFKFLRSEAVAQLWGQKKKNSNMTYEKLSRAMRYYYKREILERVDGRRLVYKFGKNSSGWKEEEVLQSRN
# How it was run: as §1
# [18] = molecular target: CRX (Homo sapiens, UniProt O43186 1-299); details: protein: recombinant; tags: N-terminal GST; dsDNA, one strand shown
# CRX, sequence (O43186 whole entry): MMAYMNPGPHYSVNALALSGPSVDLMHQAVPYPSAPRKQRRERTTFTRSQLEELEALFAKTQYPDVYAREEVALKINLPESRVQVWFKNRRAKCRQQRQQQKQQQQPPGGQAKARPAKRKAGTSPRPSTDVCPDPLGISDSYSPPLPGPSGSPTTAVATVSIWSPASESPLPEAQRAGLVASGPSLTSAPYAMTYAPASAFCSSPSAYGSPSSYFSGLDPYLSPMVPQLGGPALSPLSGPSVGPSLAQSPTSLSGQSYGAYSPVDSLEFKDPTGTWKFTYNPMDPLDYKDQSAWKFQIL
# How it was run: as §1
# [19] = molecular target: ETV1 (Homo sapiens, UniProt P50549 1-477); details: protein: recombinant; tags: N-terminal GST; dsDNA, one strand shown
# ETV1, sequence (P50549 whole entry): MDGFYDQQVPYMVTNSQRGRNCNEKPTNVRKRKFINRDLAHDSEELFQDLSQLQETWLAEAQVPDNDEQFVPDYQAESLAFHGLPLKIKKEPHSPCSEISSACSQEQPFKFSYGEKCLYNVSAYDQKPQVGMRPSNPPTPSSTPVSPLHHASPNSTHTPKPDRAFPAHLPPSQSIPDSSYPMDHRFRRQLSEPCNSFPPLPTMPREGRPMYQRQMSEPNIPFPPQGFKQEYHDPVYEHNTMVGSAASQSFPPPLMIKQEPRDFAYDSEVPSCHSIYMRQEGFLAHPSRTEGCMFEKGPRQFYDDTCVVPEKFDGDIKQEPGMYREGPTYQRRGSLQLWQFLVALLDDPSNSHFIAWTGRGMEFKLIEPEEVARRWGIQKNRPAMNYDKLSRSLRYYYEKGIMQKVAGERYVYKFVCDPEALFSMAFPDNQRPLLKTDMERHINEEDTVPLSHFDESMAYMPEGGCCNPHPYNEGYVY
# How it was run: as §1
sequence,measurement,setting,value
TCCCAC,binding signal,[1],"1.31 fold enrichment (6-mer frequency, TF over GST control)"
same,binding signal,[2],"1.42 fold enrichment (6-mer frequency, TF over GST control)"
same,binding signal,[3],"1.36 fold enrichment (6-mer frequency, TF over GST control)"
same,binding signal,[4],"1.37 fold enrichment (6-mer frequency, TF over GST control)"
same,binding signal,[5],"1.47 fold enrichment (6-mer frequency, TF over GST control)"
same,binding signal,[6],"1.38 fold enrichment (6-mer frequency, TF over GST control)"
same,binding signal,[7],"1.34 fold enrichment (6-mer frequency, TF over GST control)"
same,binding signal,[8],"1.26 fold enrichment (6-mer frequency, TF over GST control)"
same,binding signal,[9],"1.27 fold enrichment (6-mer frequency, TF over GST control)"
same,binding signal,[10],"1.38 fold enrichment (6-mer frequency, TF over GST control)"
same,binding signal,[11],"1.37 fold enrichment (6-mer frequency, TF over GST control)"
same,binding signal,[12],"1.17 fold enrichment (6-mer frequency, TF over GST control)"
same,binding signal,[13],"1.17 fold enrichment (6-mer frequency, TF over GST control)"
same,binding signal,[14],"1.34 fold enrichment (6-mer frequency, TF over GST control)"
same,binding signal,[15],"1.34 fold enrichment (6-mer frequency, TF over GST control)"
same,binding signal,[16],"1.12 fold enrichment (6-mer frequency, TF over GST control)"
same,binding signal,[17],"1.46 fold enrichment (6-mer frequency, TF over GST control)"
same,binding signal,[18],"1.34 fold enrichment (6-mer frequency, TF over GST control)"
same,binding signal,[19],"1.34 fold enrichment (6-mer frequency, TF over GST control)"
